Shown is part of a subset that was picked to be rich in the strongest signals.
How the values were obtained:
Assay in all cases: glycan array binding signal (z-score within array); higher = stronger binding
Settings in all cases: glycan notation: IUPAC condensed, linker removed; mutation: D325N
[1] = biological target: Fuc(a1-2)[Gal(a1-3)]Gal(b1-4)[Fuc(a1-3)]GlcNAc
In short: (§1)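 Arrays were curated from the Consortium for Functional Glycomics database, 3228 in total, and kept only where the protein sequence was available. Binding is expressed as a within-array Z-score. This score was averaged across arrays of the same protein sequence at different concentrations or buffers and across linkers, and negative values can be read as non-binding.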

[2] = biological target: Fuc(a1-3)[Gal3S(b1-4)]Glc6S
In short: as §1

[3] = biological target: Gal(a1-2)Gal
In short: as §1

[4] = biological target: Gal(a1-3)Gal(b1-3)GlcNAc
In short: as §1

[5] = biological target: Gal(a1-3)Gal(b1-4)Glc
In short: as §1

[6] = biological target: Gal(b1-3)[Neu5Ac(b2-6)]GalNAc
In short: as §1

[7] = biological target: Gal(b1-4)GlcNAc(b1-3)Gal(b1-4)[Fuc(a1-3)]GlcNAc(b1-3)Gal(b1-4)[Fuc(a1-3)]GlcNAc
In short: as §1

[8] = biological target: Gal(b1-4)GlcNAc(b1-6)Gal(b1-4)GlcNAc(b1-6)GalNAc
In short: as §1

[9] = biological target: Gal(b1-4)GlcNAc(b1-6)GalNAc
In short: as §1

[10] = biological target: Gal(b1-4)GlcNAc(b1-6)[Gal(b1-3)]GalNAc
In short: as §1

[11] = biological target: GlcNAc(b1-3)Gal(b1-4)Glc
In short: as §1

[12] = biological target: GlcNAc(b1-6)Gal(b1-4)GlcNAc
In short: as §1

[13] = biological target: Man(a1-2)Man(a1-2)Man(a1-3)Man
In short: as §1

[14] = biological target: Man(a1-2)Man(a1-3)[Man(a1-2)Man(a1-6)]Man
In short: as §1

[15] = biological target: Man(a1-2)Man(a1-3)[Man(a1-2)Man(a1-6)]Man(a1-6)[Man(a1-2)Man(a1-2)Man(a1-3)]Man
In short: as §1

[16] = biological target: Man(a1-2)Man(a1-6)[Man(a1-3)]Man(a1-6)[Man(a1-2)Man(a1-2)Man(a1-3)]Man
In short: as §1

[17] = biological target: Man(a1-3)[Man(a1-6)]Man(a1-6)[Man(a1-3)]Man
In short: as §1

[18] = biological target: Man(a1-3)[Man(a1-6)]Man(a1-6)[Man(a1-3)]Man(b1-4)GlcNAc(b1-4)GlcNAc
In short: as §1

[19] = biological target: Neu5Ac(a2-3)Gal(b1-3)GlcNAc
In short: as §1

[20] = biological target: Neu5Ac(a2-3)Gal(b1-4)[Fuc(a1-3)]GlcNAc(b1-3)Gal(b1-4)GlcNAc
In short: as §1

[21] = biological target: Neu5Ac(a2-3)GalNAc(b1-4)GlcNAc
In short: as §1

[22] = biological target: Neu5Ac(a2-6)Gal
In short: as §1

[23] = biological target: Neu5Ac(a2-6)Gal(b1-4)Glc
In short: as §1

[24] = biological target: Neu5Ac(a2-6)GalNAc
In short: as §1

[25] = biological target: Neu5Ac(a2-8)Neu5Ac(a2-8)Neu5Ac
In short: as §1

B1: Surfactant Protein D (Human); Neck + Carbohydrate Recognition Domain (NCRD) (Homo sapiens) (protein)
chain: MLLFLLSALVLLTQPLGYLEAEMKTYSHRTMPSACTLVMCSSVESGLPGRDRDGREGPRGEKGDPGLPGAAGQAGMPGQAGPVGPKGDNGSVGEPGPKGDTGPSGPPGPPGVPGPAGREGALGKQGNIGPQGKPGPKGEAGPKGEVGAPGMQGSAGARGLAGPKGERGVPGERGVPGNTGAAGSAGAMGPQGSPGARGPPGLKGDKGIPGDKGAKGESGLPDVASLRQQVEALQGQVQHLQAAFSQYKKVELFPNGQSVGEKIFKTAQFVKPFTEAQLLCTQAGGQLASPRSAAENAALQQLVVAKNEAAFLSMTDSKTEGKFTYPTGESLVYSNWAPGEPNDNGGSEDCVEIFTNGKWNDRACGEKRLVVCEF
glycan array binding signal (z-score) [1]: -0.1
glycan array binding signal (z-score) [2]: -0.117
glycan array binding signal (z-score) [3]: -0.109
glycan array binding signal (z-score) [4]: -0.169
glycan array binding signal (z-score) [5]: -0.123
glycan array binding signal (z-score) [6]: -0.139
glycan array binding signal (z-score) [7]: -0.105
glycan array binding signal (z-score) [8]: -0.132
glycan array binding signal (z-score) [9]: -0.138
glycan array binding signal (z-score) [10]: -0.128
glycan array binding signal (z-score) [11]: -0.118
glycan array binding signal (z-score) [12]: -0.138
glycan array binding signal (z-score) [13]: 2.18
glycan array binding signal (z-score) [14]: 1.77
glycan array binding signal (z-score) [15]: 9.38
glycan array binding signal (z-score) [16]: 8.54
glycan array binding signal (z-score) [17]: 11.2
glycan array binding signal (z-score) [18]: 0.338
glycan array binding signal (z-score) [19]: -0.127
glycan array binding signal (z-score) [20]: -0.114
glycan array binding signal (z-score) [21]: -0.148
glycan array binding signal (z-score) [22]: -0.148
glycan array binding signal (z-score) [23]: -0.153
glycan array binding signal (z-score) [24]: -0.129
glycan array binding signal (z-score) [25]: -0.163

Reference: the supplement of paper PMC8728848
